According to PubChem BioAssay (Tox21):
Values joined by “and” are separate entries in the source; they are usually repeats but may differ in a detail not shown here. Identical values can stand only once. Records with an inconclusive call do not appear. A call without a number means that no potency is given here. Active and inactive are the calls of the source. Unless noted, calls follow the shape of the dose curve; as a rule, active = well fitted curve in the direction sought with a large enough effect in the repeat runs; inconclusive = weak or mixed curves; inactive = no such curve, though single readings can be large; an effect the other way counts as inactive or inconclusive. Starred links: 1 amine or outer side, 2 acyl side, 3 side chain; linkers in the order of their positions; H or OH if unused. Positions of bridges follow the written chain, without caps; N, C: chain ends. Non-standard residues stand in square brackets, D forms with d. Residues, ends and D or L forms follow the SMILES beside them. Chains are numbered I, II in the order given. Actinocin(9to1) = Cc1c2oc3c(C)ccc(C(=O)[*:1])c3nc-2c(C(=O)[*:2])c(N)c1=O; NMeV = CN[C@H](C(=O)O)C(C)C; Sar = CNCC(=O)O

How the values were obtained:
[1] = target: Estrogen receptor beta (Homo sapiens) (UniProt Q92731); test: qHTS assay to identify small molecule agonists of the estrogen receptor beta (ER-beta) signaling pathway (AID 1259377; active = well fitted activation curve with a large enough effect in the signal ratio in the repeat runs, not every such curve was filed as active; the % refers to the signal ratio)
Chain of Estrogen receptor beta (Homo sapiens) (Q92731 whole entry, looked up): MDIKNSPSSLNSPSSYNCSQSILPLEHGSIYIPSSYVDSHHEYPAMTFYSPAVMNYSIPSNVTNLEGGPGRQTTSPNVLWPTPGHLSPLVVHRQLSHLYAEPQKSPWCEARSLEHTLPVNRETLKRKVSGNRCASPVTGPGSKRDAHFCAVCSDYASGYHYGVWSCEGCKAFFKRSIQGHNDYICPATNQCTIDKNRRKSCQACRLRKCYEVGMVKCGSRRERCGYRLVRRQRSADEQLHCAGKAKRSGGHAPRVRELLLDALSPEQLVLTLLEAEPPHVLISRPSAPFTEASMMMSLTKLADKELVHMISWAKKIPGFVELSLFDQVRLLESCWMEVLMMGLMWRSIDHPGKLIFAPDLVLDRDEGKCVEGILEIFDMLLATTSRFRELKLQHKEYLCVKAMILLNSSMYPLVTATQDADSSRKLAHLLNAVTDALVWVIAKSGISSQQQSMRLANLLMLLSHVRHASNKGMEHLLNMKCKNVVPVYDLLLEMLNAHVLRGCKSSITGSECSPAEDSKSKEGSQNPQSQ
Summary of the method: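 Reporter cells (HEK293T, ER-beta-UAS-bla) receive compounds or DMSO after a 6 hr pre-incubation. They then incubate 16 hr at 37C/5% CO2, and fluorescence from LiveBLAzer B/G substrate is measured after 2 hours at room temperature.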

[2] = target: Estrogen receptor beta (Homo sapiens) (UniProt Q92731); test: qHTS assay to identify small molecule antagonists of the estrogen receptor beta (ER-beta) signaling pathway (AID 1259378; active = well fitted inhibition curve with a large enough effect in the signal ratio in the repeat runs, not every such curve was filed as active; the % refers to the signal ratio; also: potency is read from the fitted curve at half-maximal effect)
Summary of the method: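 ER-beta-UAS-bla HEK293T (GripTite) cells in 2% charcoal-stripped FBS medium were preincubated 6 hr at 37C, dosed with compound, then stimulated with 1 nM E2 (final) for 16 hr; beta-lactamase reporter read by B/G FRET fluorescence after 2 hr substrate loading.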

[3] = qHTS assay to identify small molecule agonists of the androgen receptor (AR) signaling pathway in the presence of an antagonist - cell viability counter screen (AID 1259379); also: nearly all actives have a fitted effect of over 25% in size; also: potency is read from the fitted curve at half-maximal effect
Summary of the method: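 A CellTiter-Fluor read-out measured viability of MDA-kb2 reporter cells (MMTV promoter with AR and GR response elements). Treatment: nilutamide 3.0uM final with compounds at 15 concentrations, 16 hr, 37C, 0% CO2.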

[4] = qHTS assay to identify small molecule agonists of the estrogen receptor beta (ER-beta) signaling pathway - cell viability counter screen (AID 1259380); also: nearly all actives have a fitted effect of over 30% in size; also: potency is read from the fitted curve at half-maximal effect
Summary of the method: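 Cells used were ER-beta-UAS-bla HEK293T in medium with 2% charcoal-stripped FBS. They were treated for 16 hr at 37C. Viability came from CellTiter-Glo luminescence.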

[5] = target: Androgen receptor (Homo sapiens) (UniProt P10275); test: qHTS assay to identify small molecule agonists of the androgen receptor (AR) signaling pathway in the presence of an antagonist (AID 1259381; calls by dose curve; also: nearly all actives have a fitted effect of over 15% in size)
Chain of Androgen receptor (Homo sapiens) (P10275 whole entry, looked up): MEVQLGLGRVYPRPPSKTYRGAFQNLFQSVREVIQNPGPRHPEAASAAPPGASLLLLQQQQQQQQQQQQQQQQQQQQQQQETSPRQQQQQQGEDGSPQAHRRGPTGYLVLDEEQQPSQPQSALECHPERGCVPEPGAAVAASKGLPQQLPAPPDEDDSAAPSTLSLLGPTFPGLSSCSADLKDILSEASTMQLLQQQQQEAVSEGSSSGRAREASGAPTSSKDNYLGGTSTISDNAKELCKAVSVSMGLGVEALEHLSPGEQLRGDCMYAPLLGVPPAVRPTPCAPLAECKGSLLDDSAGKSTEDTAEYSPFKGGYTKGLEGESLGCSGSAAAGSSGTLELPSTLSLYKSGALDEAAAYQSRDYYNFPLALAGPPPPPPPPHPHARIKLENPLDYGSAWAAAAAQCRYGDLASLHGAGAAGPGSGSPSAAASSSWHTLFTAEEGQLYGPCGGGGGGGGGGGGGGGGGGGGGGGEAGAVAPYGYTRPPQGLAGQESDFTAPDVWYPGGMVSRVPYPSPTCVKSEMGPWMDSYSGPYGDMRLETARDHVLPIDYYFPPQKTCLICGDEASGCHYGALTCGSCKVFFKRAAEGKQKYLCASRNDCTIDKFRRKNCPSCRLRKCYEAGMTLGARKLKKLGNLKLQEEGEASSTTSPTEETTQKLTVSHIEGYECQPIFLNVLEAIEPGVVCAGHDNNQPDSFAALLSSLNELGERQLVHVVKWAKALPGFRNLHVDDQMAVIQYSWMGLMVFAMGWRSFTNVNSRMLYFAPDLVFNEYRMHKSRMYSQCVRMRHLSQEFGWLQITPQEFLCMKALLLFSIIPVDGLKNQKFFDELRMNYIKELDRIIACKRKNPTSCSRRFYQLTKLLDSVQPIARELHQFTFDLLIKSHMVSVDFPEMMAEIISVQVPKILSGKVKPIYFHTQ
Summary of the method: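 Using human MDA-kb2 cells with an MMTV promoter–luciferase construct (AR and GR response elements), agonist activity is scored under 3.0uM nilutamide (final) co-treatment; 16hr incubation, 37C, luminescence readout via ONE-Glo.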

[6] = qHTS assay to identify small molecule antagonists of the estrogen receptor beta (ER-beta) signaling pathway - cell viability counter screen (AID 1259382); also: nearly all actives have a fitted effect of over 55% in size; also: potency is read from the fitted curve at half-maximal effect
Summary of the method: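 Agonist-stimulated (1nM E2) ER-beta-UAS-bla HEK293T cells are incubated with library compounds for 16 hr at 37C. Cell viability is then assessed in the reporter-assay wells by adding CellTiter-Glo and reading luminescence after 30 min.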

[7] = target: Estrogen receptor (Homo sapiens) (UniProt P03372); test: qHTS assay to identify small molecule agonists of the estrogen receptor alpha (ER-alpha) signaling pathway in the presence of an antagonist (AID 1259383; calls by dose curve; also: top concentration of the series differs between compounds; nearly all actives have a fitted effect of over 15% in size)
Chain of Estrogen receptor (Homo sapiens) (P03372 whole entry, looked up): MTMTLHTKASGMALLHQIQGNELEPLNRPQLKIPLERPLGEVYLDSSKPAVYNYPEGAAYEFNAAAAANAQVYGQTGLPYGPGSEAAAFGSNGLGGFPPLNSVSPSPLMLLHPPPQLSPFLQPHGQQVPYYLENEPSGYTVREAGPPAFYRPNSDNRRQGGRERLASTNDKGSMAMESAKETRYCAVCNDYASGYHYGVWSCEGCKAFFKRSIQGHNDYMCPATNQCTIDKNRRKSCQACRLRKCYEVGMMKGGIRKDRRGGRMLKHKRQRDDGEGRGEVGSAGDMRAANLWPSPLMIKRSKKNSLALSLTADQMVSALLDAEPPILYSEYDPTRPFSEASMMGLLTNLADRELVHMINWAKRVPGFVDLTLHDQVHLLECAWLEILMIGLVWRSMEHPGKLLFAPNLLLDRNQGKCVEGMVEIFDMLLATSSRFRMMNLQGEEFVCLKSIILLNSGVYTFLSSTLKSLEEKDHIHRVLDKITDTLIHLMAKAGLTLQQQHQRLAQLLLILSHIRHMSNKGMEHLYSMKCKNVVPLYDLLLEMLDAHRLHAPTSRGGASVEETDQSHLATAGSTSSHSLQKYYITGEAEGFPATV
Summary of the method: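 Using VM7Luc4E2 cells seeded 24hr before treatment, antagonist ICI-182,780 (10.0nM final) was added, followed by compounds at 15 concentrations. Plates incubated 22hr; ONE-Glo luminescence quantified reporter activity.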

[8] = qHTS assay to identify small molecule agonists of the estrogen receptor alpha (ER-alpha) signaling pathway in the presence of an antagonist - cell viability counter screen (AID 1259386);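 also: cells exposed to compounds for 22 h at 37 °C before the viability read; nearly all actives have a fitted effect of over 30% in size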; also: potency is read from the fitted curve at half-maximal effect
Summary of the method: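 ICI-182,780 at 10.0nM final accompanies the compound titration (15 concentrations, 22hr, 37C) on VM7Luc4E2 cells. The CellTiter-Fluor fluorescence readout runs in the same wells as the luciferase assay.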

[9] = target: Progesterone receptor (Homo sapiens) (UniProt P06401); test: qHTS assay to identify small molecule antagonists of the progesterone receptor (PR) signaling pathway (AID 1346795; active = well fitted inhibition curve with a large enough effect in the signal ratio in the repeat runs, not every such curve was filed as active; the % refers to the signal ratio; also: potency is read from the fitted curve at half-maximal effect)
Chain of Progesterone receptor (Homo sapiens) (P06401 whole entry, looked up): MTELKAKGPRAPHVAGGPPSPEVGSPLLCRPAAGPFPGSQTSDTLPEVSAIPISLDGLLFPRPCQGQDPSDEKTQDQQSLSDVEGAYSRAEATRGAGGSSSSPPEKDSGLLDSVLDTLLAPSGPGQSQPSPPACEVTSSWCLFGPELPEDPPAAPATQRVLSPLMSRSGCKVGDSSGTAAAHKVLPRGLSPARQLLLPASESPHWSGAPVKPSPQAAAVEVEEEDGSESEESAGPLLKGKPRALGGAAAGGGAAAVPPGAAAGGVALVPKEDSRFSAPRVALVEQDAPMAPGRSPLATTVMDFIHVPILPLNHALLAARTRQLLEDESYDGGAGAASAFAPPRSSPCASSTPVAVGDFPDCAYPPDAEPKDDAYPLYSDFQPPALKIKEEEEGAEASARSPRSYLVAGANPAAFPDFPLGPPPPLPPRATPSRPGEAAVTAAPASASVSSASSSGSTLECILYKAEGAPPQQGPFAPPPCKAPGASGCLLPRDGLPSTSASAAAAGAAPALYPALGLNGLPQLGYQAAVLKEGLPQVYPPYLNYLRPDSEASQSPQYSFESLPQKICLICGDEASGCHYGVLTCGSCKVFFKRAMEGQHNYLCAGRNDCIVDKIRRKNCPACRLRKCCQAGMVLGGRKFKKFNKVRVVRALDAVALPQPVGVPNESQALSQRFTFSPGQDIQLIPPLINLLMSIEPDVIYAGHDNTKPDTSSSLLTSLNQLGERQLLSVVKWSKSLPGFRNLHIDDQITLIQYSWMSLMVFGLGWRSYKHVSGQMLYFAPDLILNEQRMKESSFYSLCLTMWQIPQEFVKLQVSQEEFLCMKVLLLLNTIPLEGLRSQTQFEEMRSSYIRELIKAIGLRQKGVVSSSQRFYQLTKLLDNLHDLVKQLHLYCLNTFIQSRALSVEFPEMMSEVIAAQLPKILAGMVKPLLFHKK
Summary of the method: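 Stimulus R5020 at 1 nM final; cells HEK293T PR-UAS-bla; medium with 2% charcoal-stripped FBS; compound exposure 16 hr at 37C, 5% CO2; detection by FRET beta-lactamase substrate, 2 hr, room temperature.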

[10] = qHTS assay to identify small molecule antagonists of the TGF-beta/Smad signaling pathway - cell viability counter screen (AID 1346824); also: nearly all actives have a fitted effect of over 50% in size
Summary of the method: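 SBE-bla HEK 293T cells were plated overnight at 37 C, then given compounds in DMSO plus TGF-beta1 (added as 0.25 ng/mL solution) for 5 hr. After the bla read, CellTiter-Glo was added to the same wells and luminescence read after 30 min at room temperature.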

[11] = qHTS assay to identify small molecule agonists of the TGF-beta/Smad signaling pathway (AID 1346859; active = well fitted activation curve with a large enough effect in the signal ratio in the repeat runs, not every such curve was filed as active; the % refers to the signal ratio; also: series mostly up to about 77 µM)
Summary of the method: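 Screening used HEK 293T SBE-bla cells at 4,000/well. Test agents: 5 hr, 37 C. Detection: FRET substrate, 2 hr RT, then excitation 405 nm with emissions at 460 and 530 nm.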

[12] = target: Thyrotropin-releasing hormone receptor (Homo sapiens) (UniProt P34981); test: qHTS assay to identify small molecule antagonists of the thyrotropin-releasing hormone receptor (TRHR) signaling pathway (AID 1346877; active = well fitted inhibition curve with a large enough effect in the repeat runs, not every such curve was filed as active; also: series mostly up to about 51 µM)
Chain of Thyrotropin-releasing hormone receptor (Homo sapiens) (P34981 whole entry, looked up): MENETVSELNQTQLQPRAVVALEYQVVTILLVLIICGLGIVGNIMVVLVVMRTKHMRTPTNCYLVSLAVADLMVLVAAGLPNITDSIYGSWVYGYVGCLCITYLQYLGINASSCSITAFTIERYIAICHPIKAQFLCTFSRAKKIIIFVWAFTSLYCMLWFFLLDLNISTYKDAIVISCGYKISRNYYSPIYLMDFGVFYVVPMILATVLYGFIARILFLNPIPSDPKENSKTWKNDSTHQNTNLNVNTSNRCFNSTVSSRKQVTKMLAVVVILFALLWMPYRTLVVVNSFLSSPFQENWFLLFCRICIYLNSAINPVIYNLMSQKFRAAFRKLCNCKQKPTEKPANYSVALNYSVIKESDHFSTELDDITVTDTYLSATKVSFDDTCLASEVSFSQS
Summary of the method: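 Screening used HEK293 cells engineered with TRHR, with a brief 5 min room-temperature compound exposure preceding addition of TRH to 1 nM. The read-out was kinetic calcium-dye fluorescence, concentration-response from 15 doses in triplicate.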

[13] = target: Thyrotropin-releasing hormone receptor (Homo sapiens) (UniProt P34981); test: qHTS assay to identify small molecule agonists of the thyrotropin-releasing hormone receptor (TRHR) signaling pathway (AID 1346891; calls by dose curve; also: series mostly up to about 58 µM)
Summary of the method: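 Readout was intracellular calcium fluorescence in TRHR-Hek293 cells. Cells were incubated 18 h, dye-loaded 2 h at 37 °C, and treated with compound in agonist mode.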

[14] = qHTS assay to identify small molecule agonists or antagonists of the thyroid stimulating hormone receptor (TSHR) signaling pathway - wild type cell line counter screen (AID 1259384; calls by dose curve)
Summary of the method: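 Wild-type HEK293 cells were plated 18 h at 37 C/5% CO2, pin-dosed with compound plus Ro20-1724 medium, held 30 min at room temperature, then given cAMP-d2 and anti-cAMP-cryptate; fluorescence was read after 1 h. Fifteen concentrations, triplicate.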

[15] = target: Thyrotropin receptor (Homo sapiens) (UniProt P16473); test: qHTS assay to identify small molecule antagonists of the thyroid stimulating hormone receptor (TSHR) signaling pathway (AID 1259385; calls by dose curve; also: nearly all actives have a fitted effect of over 20% in size)
Chain of Thyrotropin receptor (Homo sapiens) (P16473 whole entry, looked up): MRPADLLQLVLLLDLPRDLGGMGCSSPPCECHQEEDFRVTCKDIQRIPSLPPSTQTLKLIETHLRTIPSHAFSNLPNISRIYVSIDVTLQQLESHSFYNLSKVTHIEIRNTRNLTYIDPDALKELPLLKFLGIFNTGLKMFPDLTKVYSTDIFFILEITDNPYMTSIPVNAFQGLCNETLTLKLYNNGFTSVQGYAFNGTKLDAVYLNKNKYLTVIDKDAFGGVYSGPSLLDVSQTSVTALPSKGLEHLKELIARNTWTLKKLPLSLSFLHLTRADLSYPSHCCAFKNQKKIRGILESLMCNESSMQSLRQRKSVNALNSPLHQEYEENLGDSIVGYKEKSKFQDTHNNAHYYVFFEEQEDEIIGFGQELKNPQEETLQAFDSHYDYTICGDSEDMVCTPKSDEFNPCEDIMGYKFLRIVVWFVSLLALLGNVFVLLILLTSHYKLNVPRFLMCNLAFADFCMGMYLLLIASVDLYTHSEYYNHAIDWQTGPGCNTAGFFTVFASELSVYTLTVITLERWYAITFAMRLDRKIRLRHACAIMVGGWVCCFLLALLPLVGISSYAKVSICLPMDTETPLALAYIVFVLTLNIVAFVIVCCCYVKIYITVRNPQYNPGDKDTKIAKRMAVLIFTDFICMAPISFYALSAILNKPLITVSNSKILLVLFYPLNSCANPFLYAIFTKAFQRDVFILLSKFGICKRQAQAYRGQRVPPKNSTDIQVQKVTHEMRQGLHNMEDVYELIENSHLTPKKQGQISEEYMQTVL
Summary of the method: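 TSHR-HEK293 cells were plated and held 18 h at 37C/5% CO2, then given compound plus Ro20-1724 and stimulated with TSH at 1.5 ng/mL final. After 30 min at room temperature, cAMP was detected with cAMP-d2/anti-cAMP-cryptate (1 h) by fluorescence.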

[16] = target: Progesterone receptor (Homo sapiens) (UniProt P06401); test: qHTS assay to identify small molecule agonists of the progesterone receptor (PR) signaling pathway (AID 1346784; calls by dose curve; also: nearly all actives have a fitted effect of over 30% in size)
Summary of the method: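 Reporter assay, GripTite PR-UAS-bla HEK 293T cells: 16 hr exposure to DMSO-dissolved compounds at 37C, 5% CO2, in steroid-depleted (2% charcoal-stripped FBS) medium; beta-lactamase measured by FRET fluorescence.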

[17] = qHTS assay to identify small molecule antagonists of the progesterone receptor (PR) signaling pathway - cell viability counter screen (AID 1346798); also: nearly all actives have a fitted effect of over 50% in size; also: potency is read from the fitted curve at half-maximal effect
Summary of the method: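 In the same plates used for the beta-lactamase readout, cell viability of compound- and R5020-treated PR-UAS-bla HEK293T cells (16 hr, 37C) was assessed by CellTiter-Glo luminescence.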

[18] = qHTS assay to identify small molecule agonists of the progesterone receptor (PR) signaling pathway - cell viability counter screen (AID 1346799; calls by dose curve; also: nearly all actives have a fitted effect of over 45% in size; also: potency is read from the fitted curve at half-maximal effect)
Summary of the method: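 Multiplexed viability read: CellTiter-Glo luminescence, 30 min RT, following LiveBLAzer FRET measurement on PR-UAS-bla HEK293T cells exposed to compounds 16 hr.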

[19] = qHTS assay to identify small molecule agonists of the TGF-beta/Smad signaling pathway - cell viability counter screen (AID 1346829); also: top concentration of the series differs between compounds; nearly all actives have a fitted effect of over 45% in size
Summary of the method: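 Compound-treated SBE-bla HEK 293T cells (5 hr, 37 C) were assessed for viability with CellTiter-Glo in parallel with the reporter read.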

[20] = Human pregnane X receptor (PXR) small molecule agonists, qHTS cell viability counter screen (AID 1346977); also: nearly all actives have a fitted effect of over 50% in size; also: potency is read from the fitted curve at half-maximal effect
Summary of the method: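 In each well, the PXR reporter HepG2 line was checked for viability: CellTiter-Fluor reagent added 23hr post-dosing, fluorescence read after 1hr incubation at 37C.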

| Structure (SMILES) | outcome [1] | Potency [2] | Potency [3] | Potency [4] | Potency [5] | Potency [6] | Potency [7] | Potency [8] | Potency [9] | Potency [10] | outcome [11] | Potency [12] | Potency [13] | Potency [14] | Potency [15] | Potency [16] | Potency [17] | Potency [18] | Potency [19] | Potency [20] |
| --- | --- | --- | --- | --- | --- | --- | --- | --- | --- | --- | --- | --- | --- | --- | --- | --- | --- | --- | --- | --- |
| O=Nc1ccc(Nc2ccccc2)cc1 | inactive | 68.6 µM (active) | 54.8 µM (active) and 54.5 µM (active) | 61.4 µM (active) and 48.6 µM (active) | inactive | 61.4 µM (active) | inactive | inactive | 54.5 µM (active) | inactive | inactive | inactive | inactive | – | – | – | – | – | – | – |
| N[C@@H]1CONC1=O | inactive | inactive | inactive | inactive | – | inactive | – | inactive | inactive | inactive | inactive | – | – | inactive | inactive | inactive | inactive | inactive | inactive | inactive |
| CCCCCC(=O)O[C@]1(C(C)=O)CC[C@H]2[C@@H]3CCC4=CC(=O)CC[C@]4(C)[C@H]3CC[C@@]21C | inactive | 6.68 µM (active) | 60.7 µM (active) and 29.8 µM (active) | inactive | – | inactive | inactive | inactive | 21.1 µM (active) | inactive | – | inactive | inactive | inactive | – | – | 43 µM (active) and 33.5 µM (active) | – | – | 43 µM (active) |
| CCCCN(CCO)CCCC | inactive | inactive | inactive | inactive | – | inactive | inactive | inactive | inactive | inactive | inactive | inactive | inactive | inactive | inactive | inactive | inactive | inactive | inactive | inactive |
| OCC(CO)N[C@H]1C[C@](O)(CO)[C@@H](O)[C@H](O)[C@H]1O | inactive | inactive | inactive | inactive | inactive | inactive | inactive | inactive | inactive | inactive | inactive | inactive | inactive | – | inactive | inactive | – | inactive | inactive | inactive |
| O=C(O)c1cc(Cl)cc(Cl)c1 | inactive | inactive | inactive | inactive | – | inactive | inactive | inactive | – | inactive | inactive | inactive | inactive | inactive | inactive | inactive | – | inactive | inactive | inactive |
| CC(=O)OCC1=C(C(=O)O)N2C(=O)[C@@H](NC(=O)Cc3cccs3)[C@H]2SC1 | inactive | inactive | inactive | inactive | – | inactive | – | inactive | inactive | inactive | inactive | inactive | inactive | inactive | inactive | inactive | inactive | inactive | inactive | inactive |
| Cc1c2oc3c(C)ccc(C(=O)N[C@@H]4C(=O)N[C@H](C(C)C)C(=O)N5CCC[C@H]5C(=O)N(C)CC(=O)N(C)[C@@H](C(C)C)C(=O)O[C@@H]4C)c3nc-2c(C(=O)N[C@@H]2C(=O)N[C@H](C(C)C)C(=O)N3CCC[C@H]3C(=O)N(C)CC(=O)N(C)[C@@H](C(C)C)C(=O)O[C@@H]2C)c(N)c1=O (I: T[dV]P[Sar][NMeV] / II: T[dV]P[Sar][NMeV]; ester I:1-I:C, II:1-II:C; linker I:N-II:N via Actinocin(9to1)) | inactive | 0.0266 µM (active) | 10.6 µM (active) | inactive | inactive | inactive | inactive | 26.6 µM (active) and 10.6 µM (active) | 26.6 nM (active) and 33.5 nM (active) | inactive | inactive | inactive | inactive | – | – | inactive | – | – | – | 29.8 nM (active) and 47.3 nM (active) |
| C1COC(NC(C2CC2)C2CC2)=N1 | inactive | inactive | inactive | inactive | – | inactive | inactive | inactive | inactive | inactive | inactive | inactive | inactive | – | inactive | inactive | inactive | inactive | inactive | inactive |
| CO[Si](OC)(OC)c1ccccc1 | inactive | inactive | inactive | inactive | – | inactive | inactive | inactive | inactive | inactive | inactive | inactive | inactive | inactive | inactive | inactive | – | inactive | – | inactive |
| CC(C)(O)CCC(C)(C)O | inactive | inactive | inactive | inactive | inactive | inactive | inactive | inactive | inactive | inactive | inactive | inactive | inactive | inactive | inactive | inactive | inactive | inactive | inactive | inactive |
| Cc1ccnc2c1NC(=O)c1cccnc1N2C1CC1 | inactive | inactive | inactive | inactive | – | inactive | – | inactive | inactive | inactive | inactive | inactive | inactive | inactive | inactive | inactive | inactive | inactive | – | inactive |
| Oc1ccc(Cl)cc1Cc1cc(Cl)ccc1O | inactive | 17.5 µM (active) and 19.3 µM (active) and 23.7 µM (active) | 39.3 µM (active) and 27.3 µM (active) and 29.8 µM (active) | – | inactive | 27.8 µM (active) and 27.3 µM (active) | inactive | 43.3 µM (active) | 15.6 µM (active) and 15.4 µM (active) and 18.8 µM (active) | – | inactive | inactive | inactive | – | inactive | inactive | inactive | 69.8 µM (active) | – | 35.5 µM (active) and 30.6 µM (active) and 16.8 µM (active) |
